This is an account of results in ChEMBL document CHEMBL3988442, “University of Dundee, Small-Polar-MMV Screening Library” (2021).

Molecules are shown by their SMILES. In all, about 48,000 compounds went through this assay and about 13,000 (27%) showed an effect of 50% or more. The list shows a part of the results.

The test system of the test is Wolbachia pipientis. In words: Anti-Wolbachia Cell-Based Screen. It counts as functional. More on the design: scale not given: in the data most compounds retested in dose-response had high values. To be noted: 5 µM.
`OC1CCN(c2ccccc2NCc2nc(-c3cccs3)no2)CC1`: the “Percent Effect” value is given as 8.395%.
On to `O=C(CN1CCCC1c1nc(-c2ccccn2)no1)N1CCNCC1` (stereo unspecified), for which the “Percent Effect” value is reported as 2.337%.
Regarding `Cc1ccc(C(=O)N2CCO[C@H]3[C@H](OCc4ccccn4)CC[C@@H]32)o1.O=C(O)C(F)(F)F`, the “Percent Effect” value is listed as -0.009897%.
For `CCn1cnnc1CNC(=O)N1CCN(c2ccccc2Cl)CC1` the value was 101.2%; for `N#Cc1ccc(N2CC3(CCN(c4nccs4)C3)C2)nc1.O=CO.O=CO`, -6.647%; for `CCNc1cc(N2CCN(C(=O)c3ccc(OC)cc3)CC2)nc(C)n1`, 4.812%.
As to `Cc1cnn(CC2CCCN2C(=O)c2cn(C)c3ccccc23)c1` (stereo unspecified), the “Percent Effect” value is recorded as 141.3%.
For `CCc1nc2n(n1)CC(Nc1nc(C)cc(N(C)C)n1)CC2` (stereo unspecified) the value was 2.422%; for `COc1ccc(C(=O)N2C[C@@H](C(=O)O)[C@H](c3ccccc3)C2)c(O)c1`, 5.335%.
Take `CCOC(=O)Cn1ccc2cc(NC(=O)N3CCSCC3)ccc21`: the “Percent Effect” value is -0.3314%.
Under `CC1CCN(C(=O)CSCc2noc(C(C)C)n2)CC1` stands -0.6667%.
Take `COC(=O)[C@H]1C[C@@H](O)CCN1S(=O)(=O)c1cc(C)c(Cl)cc1C`: the “Percent Effect” value is reported as -11.31%.
Consider `CS(=O)(=O)N[C@@H]1COC[C@@H]2CN(Cc3ccoc3)C[C@@H]21`, for which the “Percent Effect” value is 104.1%.
For `COc1ccc(CN(C)CC(=O)NC2(C)CCS(=O)(=O)C2)cc1F` (stereo unspecified), the “Percent Effect” value stood at -5.934%.
For `O=C(COc1ccc(Cl)cc1)NCc1nncn1C1CC1` the value was -10.37%; for `CC(C)CNC(=O)NC(=O)CNc1ccccc1SCC(C)C#N` (stereo unspecified), 9.026%; for `CC1CCC(O)(Cn2ncnc2-c2cccc(C#N)c2)CC1` (stereo unspecified), -11.33%.
As to `CCn1c(CN(C)C)nnc1C1CCN(Cc2ccccn2)CC1`, the “Percent Effect” value worked out at 2.831%.
`Cc1cc(CN2CCCC(C)(CO)C2)ccc1F` (stereo unspecified): the “Percent Effect” value stood at -2.653%.
For `CCN(CC1CCOC1)S(=O)(=O)Cc1ccccc1Cl` (stereo unspecified), the “Percent Effect” value is listed as -1.168%.
Take `CN(Cc1cc2n(n1)CCCNC2)Cc1cc(-c2ccncc2)no1`: the “Percent Effect” value is listed as 4.022%.
In the case of `CNc1snc(C)c1C(=O)NC(C)CC(=O)c1cccs1` (stereo unspecified), the “Percent Effect” value is 87.28%.
Take `Cn1cc(C2CCCN2C(=O)CCCOc2ccc(F)cc2F)cn1` (stereo unspecified): the “Percent Effect” value is recorded as 6.494%.
Regarding `COc1ccc(Br)cc1CCC(=O)N1CCSCC1`, the “Percent Effect” value is listed as -8.265%.
Consider `CC(Cn1cncn1)Nc1ccc(-c2nccn2C)nn1` (stereo unspecified), for which the “Percent Effect” value was -4.731%.
Under `Nc1nc2c(c(N3CCCC3)n1)CCN(Cc1ccccn1)CC2` stands 7.613%; under `CCC(=O)N1CC[C@H](O)[C@@H]1Cc1ccccc1`, 99.45%.
`COC(=O)C1(NCc2nc(C)c(C)o2)CCC(C)CC1` (stereo unspecified): the “Percent Effect” value is listed as -8.144%.
On to `O=C(O)C(c1ccc2c(c1)OCCO2)N1CCC(N2CCSCC2)CC1` (stereo unspecified), for which the “Percent Effect” value came to 114.8%.
Take `C=C/C=c1\c(=C/C)oc2c(NCc3ccccc3)nc(C)nc12`: the “Percent Effect” value is 116.4%.
Under `CC(C)CN1CCN(C(=O)c2cccnc2-n2cncn2)CC1` stands -9.606%.
With `CCc1cc(N(C)Cc2nonc2C)nc(N2CCOCC2)n1`, the “Percent Effect” value was -1.429%.
`O=C(Cc1ccon1)N(CCC(F)(F)F)C1CCCC1`: the “Percent Effect” value was -15%.
Consider `CN(CC(=O)NCc1ccccn1)C1CCCN(c2cccnn2)C1` (stereo unspecified), for which the “Percent Effect” value is reported as 106.6%.
Under `Cc1nnc(CN2CCCC(CCc3ccccc3C(F)(F)F)C2)o1` (stereo unspecified) stands 7.283%.
Under `OCc1csc(N2CCN(Cc3cccc(F)c3)CC2)n1` stands -8.687%; under `Cc1cccc(OCC(=O)NS(=O)(=O)Cc2ccccc2)c1`, 1.498%.
For `CCN(CC)c1nc(C)cc(C(=O)Nc2cnn(CC)c2)n1`, the “Percent Effect” value turned out to be 114.1%.
Consider `CCOCC(O)CNc1cncc(Br)c1` (stereo unspecified), for which the “Percent Effect” value is -4.889%.
In the case of `N#Cc1cccnc1N1CCCN(C(=O)CCn2cncn2)CC1`, the “Percent Effect” value came out at 103.6%.
For `CN1CCCN(C(=O)c2nc3c(o2)CN(S(C)(=O)=O)C3)CC1` the value was 89.92%.
For the compound `CCN(CC)c1ccc2ccc(C(=O)N(C)C)cn12`, the “Percent Effect” value stood at -16.77%.
As to `CCN(CC)C(=O)c1ccc(-n2ncc(C#N)c2N)cc1`, the “Percent Effect” value is on record as 113.8%.
With `O=C(N[C@H]1CN(Cc2ccsc2)[C@@H]2CCCO[C@H]12)C1CC1.O=C(O)C(F)(F)F`, the “Percent Effect” value stood at 106.9%.
In the case of `CCCC1(CO)CCCN(Cc2nccs2)C1` (stereo unspecified), the “Percent Effect” value is given as -16.5%.
Regarding `O=C(O)C1c2nc[nH]c2CCN1CC(c1ccccc1)c1ccccc1` (stereo unspecified), the “Percent Effect” value is given as -19.87%.
`O=C(O)C(c1ccc2c(c1)OCCO2)N1CCSCC1` (stereo unspecified): the “Percent Effect” value was 3.219%.
`C=C(C)COc1cccc(CNC(CC(C)C)c2ncnn2C)c1` (stereo unspecified): the “Percent Effect” value worked out at -17.42%.
As to `Cc1ncsc1C(=O)NC1CCN(Cc2cccnc2)CC1`, the “Percent Effect” value is 3.367%.
With `COc1ccc(OCc2nc(C(=O)N3CC[C@H](O)[C@@H](O)C3)co2)cc1`, the “Percent Effect” value is on record as -2.37%.
For `Cn1ccnc1CN1CCCCC1c1nc(-c2ccccc2)no1` (stereo unspecified) the value was 18.03%.
In the case of `O=C(NC[C@H]1OC[C@@H](NC2CCC2)[C@@H]1O)Nc1ccccc1`, the “Percent Effect” value is 27.93%.
With `COC1CCCN(C(=O)NCCCF)C1` (stereo unspecified), the “Percent Effect” value is 5.737%.
In the case of `CN1CC(C(=O)NCCc2ccc3c(c2)OCCO3)CC1=O` (stereo unspecified), the “Percent Effect” value came out at 92.09%.
For the compound `CCc1cc(N2CCN(C(C)=O)CC2)n2nc(C)c(C)c2n1`, the “Percent Effect” value is -3.628%.
For the compound `CC1CCN(CC2CCN(C(=O)c3c[nH]c4ncccc34)CC2)CC1`, the “Percent Effect” value is reported as -10.12%.
Regarding `Cc1nc(CN2CCN(C)C(=O)C23CCN(CC2CCCC2)CC3)cs1`, the “Percent Effect” value was 121.4%.
For `CCC[C@@H]1CN(C(=O)Cc2sc(C)nc2C)C[C@H]1C(=O)O` the value was 9.333%; for `CCC[C@H]1CN(CCOC)C[C@@H]1NC(=O)Cn1cc(C)cn1`, -1.609%.
Turning to `Cl.OC[C@H]1CC[C@]2(CC1)CN(Cc1ccccc1F)Cc1ccccc1O2`, the “Percent Effect” value is on record as -7.813%.
Under `CN(CCCOc1ccccc1)C(=O)c1csc(-c2nnc[nH]2)n1` stands 111.9%; under `CCc1nnc2n1CCN(CC(=O)Nc1cc(C(C)(C)C)nn1C)C2`, -9.721%.
With `O=C(Nc1ccccn1)N(CCO)Cc1ccsc1`, the “Percent Effect” value was -7.906%.
On to `CN(C)C(=O)CCCNC(=O)C(c1cccc(F)c1)N(C)C` (stereo unspecified), for which the “Percent Effect” value came to -9.864%.
As to `Cc1cc(CN(C)C(=O)NC(C)c2nncn2C)no1` (stereo unspecified), the “Percent Effect” value was 1.763%.
Consider `O=C(NCc1cc(-c2ccccc2)no1)NCC1CCCO1` (stereo unspecified), for which the “Percent Effect” value is reported as 63.77%.
Turning to `c1ccc2sc(N3CCOC(Cn4cccn4)C3)nc2c1` (stereo unspecified), the “Percent Effect” value is 4.7%.
`Cc1cc(CN(C)C(=O)c2ccnc(N(C)C)c2)no1`: the “Percent Effect” value was determined as -7.552%.
For `CC(c1ccc(Cl)cc1)N1CCN(CCS(N)(=O)=O)CC1` (stereo unspecified) the value was -4.709%; for `CCOc1cccc(C(=O)NCCC(=O)NCc2ccncc2)c1`, 103.5%; for `Cc1ccc(CN(Cc2ccncc2)C2CC(C)(C)NC(C)(C)C2)o1.O=C(O)CC(O)(CC(=O)O)C(=O)O`, 117.7%.
`Cc1csc(CN2C[C@@H]3COC[C@]3(COCC(=O)N(C)C)C2)n1.O=C(O)C(F)(F)F`: the “Percent Effect” value is on record as 103.7%.
`Cc1ccc(C(=O)NC2CC2)c(-n2cnnn2)c1C`: the “Percent Effect” value came out at 120.6%.
As to `CCNC(=O)C1(Cc2ccc(-c3ccccc3)cc2)CCCNC1` (stereo unspecified), the “Percent Effect” value is on record as 160.5%.
For `COc1cccc2c1OCC(C(=O)N1CCC(N3CCOC3=O)CC1)C2` (stereo unspecified) the value was -3.402%; for `Cc1nc(CN2C[C@@H]3CN(C(=O)C4(C#N)CC4)C[C@@H]3C2=O)cs1.O=C(O)C(F)(F)F`, -7.986%; for `COc1cc(CNCc2c(C)nn(C)c2N(C)C)ccn1`, -5.351%.
In the case of `COc1cccc2cc(CNCc3ccc(N4CCCC4)nc3)oc12`, the “Percent Effect” value is on record as 106.9%.
For `CC(C)n1cc(CN2CCCN(C(=O)c3cccnc3O)CC2)cn1` the value was -1.686%; for `COCC1CN(S(=O)(=O)c2ccc(C)cc2)Cc2c1cnn2C.O=C(O)C(F)(F)F` (stereo unspecified), 14.09%.
As for `COc1ccc(Cl)cc1CS(=O)(=O)Cc1nc(C2CC2)no1`, the “Percent Effect” value was determined as 17.46%.
Turning to `Cn1ccnc1CN1CCO[C@H]2C(CNC(=O)c3ccco3)CC[C@@H]21.O=C(O)C(F)(F)F` (stereo partly specified), the “Percent Effect” value is -4.038%.
Under `CNS(=O)(=O)c1csc(C(=O)N(C)Cc2ccccc2C)c1` stands -9.289%; under `O=C(c1ccc2[nH]nnc2c1)N1CCCC(n2cccn2)C1` (stereo unspecified), -7.495%; under `c1ccc2sc(N3CCCC(Cn4cncn4)C3)nc2c1` (stereo unspecified), 2.326%.
As to `COc1ncccc1CN1C[C@H]2C[C@@H](C(=O)NCC3CC3)N(C)[C@H]2C1.O=C(O)C(F)(F)F.O=C(O)C(F)(F)F.O=C(O)C(F)(F)F`, the “Percent Effect” value was 107.4%.
For `CC(C)(C)C(=O)Cn1nc(-c2ccccc2F)ccc1=O`, the “Percent Effect” value came out at -0.9957%.
In the case of `CSc1ccc(CNc2ccccc2CN2CCC(O)CC2)cc1`, the “Percent Effect” value stood at -4.512%.
Consider `CCc1nnc(SCC(=O)Nc2cc(C(C)(C)C)nn2C)[nH]1`, for which the “Percent Effect” value amounted to -3.815%.
For `O=C(CCN1CCN(c2ccc3nncn3n2)CC1)N1CCCCC1` the value was 90.26%; for `CC(C)Oc1ncccc1CNC(=O)c1cc[nH]n1`, 6.018%.
As to `Cn1cc(Cl)cc1C(=O)N1CCN(Cc2ccsc2)CC1`, the “Percent Effect” value is given as -5.701%.
Consider `CC(NC(=O)Cc1cccs1)c1nnc2n1CCCCC2` (stereo unspecified), for which the “Percent Effect” value was found to be -4.411%.
Take `Cc1c(NCC(C)(C)C)cccc1C(=O)N(C)Cc1ncnn1C`: the “Percent Effect” value is 4.357%.
For `CC(C)N1CCCC(C(=O)N2CCN(c3nsc4ccccc34)CC2)C1` (stereo unspecified) the value was 104.9%; for `CNC(=O)c1cc2c(nc1NC(C)C)CCNCC2`, 9.833%.
For `CCc1nc(CN2CCCN(C(=O)C(C)n3cncn3)CC2)cs1` (stereo unspecified) the value was -3.687%; for `c1cc2c(cc1-c1noc3c1CN(C1CCSCC1)CC3)OCO2`, -0.3794%.
Under `CCNc1ccnc(N2Cc3cnn(Cc4ccc(F)cc4)c3C2)n1` stands -10.41%; under `Cl.Cl.O=C(NC[C@H]1OC[C@@H](NC2CCNCC2)[C@@H]1O)C1CCCC1`, -10.79%; under `CCN(CCOC)C(=O)CCc1scnc1C`, 1.791%.
